Pf Dd2 growth = blocks growth of Plasmodium falciparum Dd2 parasites | P. falciparum Dd2 growth, SYBR Green, 72 h; hits give low values | activity change, % at 10 µM | 2.3% of 94,000 active; in the data active = activity change below about -80%; inconclusive = no clear call, values can overlap the other calls
C diff HTS = blocks growth of Clostridium difficile. 0.25% of 86,000 active. AID 1259249. growth activity, negative = inhibition, % at 16 µg/mL (by protocol). Clostridium difficile clinical isolate growth, OD600, 24 h; hits give low values;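 active = mean growth activity at or below -80% and every replicate also at or below -80%; inconclusive = mean at or below -80% but some replicate above -80%; inactive = mean growth activity above -80%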;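 also: 0% = DMSO wells and -100% = levofloxacin 16 µg/mL wells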
T cruzi growth-1 = blocks T. cruzi growth in NIH3T3 culture; inhibition, % at 8.34 µM; 5.9% of 77,000 active; T. cruzi beta-gal in NIH3T3, GalScreen luminescence, 90 h;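 active = mean inhibition above about 93%, with at least 55% of replicates each passing it, limit read from the data, passing the limit was not always enough; inconclusive = only one of those two conditions holds; inactive = neither condition holds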
T cruzi growth-2 = blocks T. cruzi growth in NIH3T3 host cells; shares compounds with T cruzi growth-1; T. cruzi beta-gal in NIH3T3, GalScreen luminescence, 90 h; inhibition, % at 8.35 µM; 72% of 5,600 active; AID 651739;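 active = mean replicate inhibition above about 95% and at least 55% of replicates individually reaching it, limit read from the data; inconclusive = only one of the two criteria is met; inactive = neither criterion is met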
T cruzi growth-3 = Trypanosoma cruzi proliferation inhibition; shares compounds with T cruzi growth-1; T. cruzi beta-gal in NIH3T3, GalScreen luminescence, 90 h; inhibition, % at 2.09 µM; 21% of 5,600 active; AID 651740;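 active = mean inhibition above about 95%, with at least 55% of replicates also reaching it, limit read from the data; inconclusive = meets just one of the two conditions; inactive = meets neither condition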;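 also: plate controls were neutral control median for no effect and positive control median for full effect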
NIH3T3 tox = kills mouse NIH/3T3 fibroblasts. 14% of 5,600 active. cytotoxicity (signal decrease), % at 8.35 µM. shares compounds with T cruzi growth-1. NIH/3T3 viability, CellTiter-Glo ATP luminescence, 90 h;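 active = mean signal decrease across replicates above about 35% based on untreated-well scatter, with enough replicates individually passing, limit read from the data; inconclusive = no rule stated though some were filed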;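 also: 0% = median of neutral control wells and 100% = median of positive control wells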
3T3 cytotox 2 = kills mouse NIH/3T3 fibroblasts. NIH/3T3 viability, CellTiter-Glo ATP luminescence, 90 h. shares compounds with T cruzi growth-1. inhibition, % at 24.9 µM. 56% of 5,600 active;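 active = mean loss of cell viability signal at or above a set limit, and enough replicates individually reaching it; inconclusive = meets only the mean limit or only the replicate share; inactive = meets neither condition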;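 also: 0% = median of neutral control wells and 100% = median of positive control wells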
* = called active by the depositor; u = inconclusive; x = no result shown. This is a sample that favours compounds with a hit; in the whole collection about 6.8% have one here.

SMILES	Pf Dd2 growth	C diff HTS	T cruzi growth-1	T cruzi growth-2	T cruzi growth-3	NIH3T3 tox	3T3 cytotox 2
COc1ccc(S(=O)(=O)Nc2ccc3c(c2)C(=O)N([C@@H](C)CO)C[C@H](C)[C@@H](CN(C)Cc2ccncc2)OCCCC[C@@H](C)O3)cc1	-49	4	55	x	x	x	x
COc1ccccc1-c1ccc2c(c1)O[C@@H](CN(C)C(=O)c1ccncc1)[C@H](C)CN([C@@H](C)CO)S2(=O)=O	-8	1	62	x	x	x	x
C[C@@H]1CCCCO[C@H](CN(C)C(=O)Cc2ccccc2)[C@@H](C)CN([C@@H](C)CO)C(=O)c2cc(NC(=O)c3ccncc3)ccc2O1	-35	2	7	x	x	x	x
COc1ccccc1C#Cc1ccc2c(c1)[C@H]1[C@H](CCN1S(=O)(=O)c1ccc(C)cc1)[C@H](CO)N2	-47	1	-2	x	x	x	x
COCC(=O)N1CCCCN2[C@@H](CO)[C@H](c3ccc(C#Cc4ccccc4)cc3)[C@@H]2C1	37	3	97*	u	10	33	62*
O=C(C[C@H]1C=C[C@H](NS(=O)(=O)c2ccc(F)cc2)[C@@H](CO)O1)NCCc1ccncc1	15	-1	-1	x	x	x	x
CO[C@H]1CN(C)C(=O)c2ccc(NC(=O)NC(C)C)cc2OC[C@@H](C)N(Cc2ccccn2)C[C@H]1C	-3	x	109*	53	-2	6	-8
C[C@@H]1CN([C@H](C)CO)C(=O)c2cc(NC(=O)Nc3cccc4ccccc34)ccc2O[C@@H](C)CCCCO[C@@H]1CN(C)C(=O)c1ccccc1	-69	1	25	x	x	x	x
CCC(=O)Nc1ccc2c(c1)C(=O)N(C)C[C@@H](OC)[C@@H](C)CN(C(=O)C1CCC1)[C@@H](C)CO2	7	0	-7	x	x	x	x
C[C@@H]1CN([C@@H](C)CO)C(=O)c2cc(NC(=O)Nc3ccc(C(F)(F)F)cc3)ccc2O[C@@H](C)CCCCO[C@@H]1CN(C)C(=O)Nc1ccccc1	-57	1	x	x	x	x	x
CCCN(C)C[C@@H]1OCCCC[C@@H](C)Oc2ccc(NS(=O)(=O)c3ccc(Cl)cc3)cc2C(=O)N([C@H](C)CO)C[C@@H]1C	-61	0	-2	x	x	x	x
C[C@H](NC(=O)C[C@H]1C[C@@H]2c3cc(NC(=O)CC4CC4)ccc3O[C@@H]2[C@H](CO)O1)c1ccccc1	-14	2	18	x	x	x	x
C[C@@H]1CN([C@@H](C)CO)C(=O)c2cc(NS(=O)(=O)c3ccc(F)cc3)ccc2O[C@H]1CN(C)Cc1ccc(-c2ccccc2)cc1	-4	16	u	106*	83	8	103*
CCCC#Cc1cnc2c(c1)C(=O)N([C@@H](C)CO)C[C@H](C)[C@@H](CN(C)Cc1ccc3c(c1)OCO3)O2	-37	8	x	x	x	x	x
C[C@@H]1CN([C@@H](C)CO)C(=O)c2cc(C#Cc3ccccn3)cnc2O[C@H]1CN(C)Cc1cncnc1	22	2	105*	102*	35	-13	18
O=S(=O)(Cc1ccccc1)N1CCCCN2[C@H](CO)[C@H](c3ccc(C#Cc4ccccc4)cc3)[C@@H]2C1	-76	-5	106*	104*	108*	18	66*
COc1ccc2c3c([nH]c2c1)[C@H](CO)N(Cc1ccccc1)CC31CCN(S(=O)(=O)c2ccc(C)cc2)CC1	-54	1	x	x	x	x	x
CCC(=O)NC[C@H]1[C@H](c2ccc(C3=CCCC3)cc2)[C@@H](CO)N1C(=O)C1CC1	-11	-1	44	x	x	x	x
COCC(=O)Nc1ccc2c(c1)OC[C@H](C)N(Cc1cncnc1)C[C@@H](C)[C@@H](OC)CN(C)C2=O	x	x	22	x	x	x	x
CC(C)CC#Cc1cnc2c(c1)C(=O)N([C@@H](C)CO)C[C@H](C)[C@@H](CN(C)S(=O)(=O)c1ccccc1)O2	-45	-12	u	102*	72	13	u
C[C@@H]1CN([C@H](C)CO)C(=O)c2cc(NC(=O)Cc3cn(C)c4ccccc34)ccc2O[C@@H]1CN(C)Cc1ccc(Oc2ccccc2)cc1	-17	3	96*	101*	76	12	53*
CO[C@@H]1CN(C)C(=O)c2cc(NC(=O)Nc3ccc(Cl)cc3)ccc2OC[C@@H](C)NC[C@@H]1C	-1	-2	-25	x	x	x	x
CCCC#Cc1cnc2c(c1)C(=O)N([C@@H](C)CO)C[C@@H](C)[C@@H](CN(C)C(=O)Nc1c(C)noc1C)O2	23	5	-9	x	x	x	x
COc1ccc2c3c(n(C)c2c1)[C@H](CO)N(C(=O)Nc1ccc(F)cc1)CC31CN(S(=O)(=O)c2cccs2)C1	7	x	x	x	x	x	x

Source: PubChem
